Measurements from PubChem BioAssay AID1619 (SRMLSC, 2009).
About 830 (0.38%) of roughly 220,000 compounds were called active.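 Rule for the calls: active = compound inhibiting the enzyme by more than half at any dose during confirmatory dose-response retesting; inconclusive = strong single-dose inhibitors picked by rank but not retested; inactive = the rest.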 These entries were drawn from the full list. Measured potencies and affinities stand elsewhere.

biological target: Leucine aminopeptidase (Plasmodium falciparum (isolate 3D7)) (UniProt Q8IL11); assay: P. falciparum M17LAP inhibitors, primary screen, biochemical, fluorogenic H-Leu-NHMec substrate, 1536-well (AID 1619); conditions: recombinant M17LAP, H-Leu-NHMec fluorogenic kinetic assay; at 30 µM; active compounds read high;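 note: plate controls were full reaction with DMSO carrier for no effect and no enzyme background for full effect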
Sequence (Q8IL11 whole entry, looked up): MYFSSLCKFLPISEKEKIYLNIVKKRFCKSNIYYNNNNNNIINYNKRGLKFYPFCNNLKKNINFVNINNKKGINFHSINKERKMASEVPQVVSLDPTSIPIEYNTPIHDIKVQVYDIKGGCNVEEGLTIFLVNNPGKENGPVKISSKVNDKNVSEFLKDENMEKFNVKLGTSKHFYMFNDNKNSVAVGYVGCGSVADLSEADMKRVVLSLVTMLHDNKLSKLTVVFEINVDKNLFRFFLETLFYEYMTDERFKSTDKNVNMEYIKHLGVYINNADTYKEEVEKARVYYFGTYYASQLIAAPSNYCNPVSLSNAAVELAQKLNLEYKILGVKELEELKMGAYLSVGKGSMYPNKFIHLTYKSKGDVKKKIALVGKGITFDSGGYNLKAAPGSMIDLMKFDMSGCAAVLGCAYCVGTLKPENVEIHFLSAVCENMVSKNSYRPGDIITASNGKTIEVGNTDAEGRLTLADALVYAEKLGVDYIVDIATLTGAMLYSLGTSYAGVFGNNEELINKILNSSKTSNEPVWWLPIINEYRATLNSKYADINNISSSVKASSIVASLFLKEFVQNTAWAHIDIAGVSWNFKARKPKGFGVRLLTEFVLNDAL

inhibition, inactive:
CCn1c(COc2ccc3c(c2)CCCC3)nnc1SCC(=O)Nc1ccc(C(=O)OC)cc1 5.55%, Cc1ccc(CNC(=O)C2CC(=O)OC23CCCC3)c(C)c1 (stereo not given) 6.63%, CN(C)CCNc1c2c(nc3nnnn13)CCCC2 5.48%, O=C(NN=C1CCCC1)C1COc2ccccc2O1 (stereo not given) 0.87%, O=C(O)C1CC(=O)N(Cc2ccc3c(c2)OCO3)C1 (stereo not given) -0.32%, COC(=O)[C@@]1(Cc2ccc(F)cc2)[C@H]2c3cc(C(=O)N(C)C)n(Cc4c(CO)[nH]cc(C)c4=O)c3C[C@H]2CN1C(=O)c1ccccc1 6.87%, O=c1cc(NCC2CCCO2)[nH]c(=O)n1-c1ccc(Cl)cc1 (stereo not given) 3.43%, C=CCNS(=O)(=O)c1nc(C)c(Cl)c(C)c1C#N 9.01%, CC(Sc1ncc(C#N)c(N)n1)C(=O)Nc1ccccc1 (stereo not given) 9.93%, CCc1nnc(NS(=O)(=O)c2ccc(N/C=C\C(=O)c3ccc4ccccc4c3)cc2)s1 12.1%, CCc1nnc(NS(=O)(=O)c2ccc(NC(=O)c3cccc4ccccc34)cc2)s1 15%, CCc1nnc(NS(=O)(=O)c2ccc(NC(=S)NC(=O)/C=C/c3ccc(F)cc3)cc2)s1 53%, CCc1nnc(NS(=O)(=O)c2ccc(NC(=O)/C=C/c3ccccc3Cl)cc2)s1 1.04%, CCc1nnc(NS(=O)(=O)c2ccc(NC(=S)NC(=O)/C=C/c3ccc(OC)cc3)cc2)s1 40.7%, CCc1nnc(NS(=O)(=O)c2ccc(NC(=S)NC(=O)/C=C/c3ccccc3)cc2)s1 23.5%, CCc1nnc(NS(=O)(=O)c2ccc(NC(=O)OC)cc2)s1 6.85%, CCc1nnc(NS(=O)(=O)c2ccc(NC(=O)COc3ccc(Cl)c(C)c3)cc2)s1 52.7%, Cc1ccc(Nc2nnc(SCC(=O)NCCN3C(=O)CSC3=O)s2)cc1C 54.4%, O=C(NCCc1c[nH]c2ccccc12)c1c(Cl)nc2sccn12 -3.3%, O=C(NCc1ccncc1)c1cn(-c2ccccc2)nc1-c1cccnc1 9.29%, CCOC(=O)Cc1nnc(Nc2ccc(C)cc2C)c2ccccc12 -12.3%, CC(C)CCNC(=O)C1CCC(=O)N1C(C)C (stereo not given) -2.71%, N#CCCN(CC(=O)O)S(=O)(=O)c1ccccc1 -11.6%, CCc1ccc(C(=O)Nc2nnn(CC)n2)cc1 10.2%, C1CCCCCC2(CCCCC1)OCC(CN1CCOCC1)O2 (stereo not given) 1.36%, Cc1c(C(=O)c2ccccc2)c2ccccn2c1CCc1ccccn1 5.7%, N#Cc1cccc(NC(=O)COC(=O)c2cccc(N3C(=O)c4ccccc4C3=O)c2)c1 8.44%, O=C(CN1NS(=O)(=O)c2ccccc2C1=O)Nc1ccccc1OC(F)F 43.5%, CC1(c2ccccc2)NC(=O)N(CC(=O)Nc2cccc(C#N)c2)C1=O (stereo not given) -4.04%, CCCCc1ccc(NC(=O)CN2NS(=O)(=O)c3ccccc3C2=O)cc1 52.6%, O=C1CSC(c2cccnc2)N1c1ccc(F)cc1 (stereo not given) 9.53%, CC(=O)Nc1ccc(CN2CCCC(CO)(Cc3ccccc3C)C2)cc1 (stereo not given) -0.77%, Nc1nc2n(n1)C(c1ccco1)CC(c1ccc(Cl)cc1)N2 (stereo not given) -19.4%, Cc1cccc(OC(=O)C2C(c3ccccc3)C(C(=O)O)C2c2ccccc2)c1 (stereo not given) 33.4%, COc1ccc(/C=C2/SC(=O)NC2=O)cc1 25.1%, Nc1c(-c2cccc(Cl)c2)cnn1-c1cccc(C(F)(F)F)c1 5.43%, CCOc1ccc(NC(=O)C2C3CCC4C(CCC32)C4(Cl)Cl)cc1 (stereo not given) 9.32%, COc1ccc(OC)c(NC(=O)C2CCCC2)c1 -9.43%, COc1ccc(OC)c(NC(=O)C2CCCCC2)c1 5.19%, C=C1C(C(=O)Nc2ccc(OCC)cc2)C1C(=O)Nc1ccc(OCC)cc1 (stereo not given) -7.51%, CC(=O)NC(=O)NC1OC(=O)C(Cl)=C1Cl (stereo not given) 4.19%, Cn1nc(C(=O)NCCOc2ccccc2)c2ccccc2c1=O -0.35%, CCOC(=O)CSCC(NC(=O)OC(C)(C)C)C(=O)OCC (stereo not given) 0.56%, CCOC(=O)C(CSCC(=O)c1ccc(Cl)cc1)NC(=O)OC(C)(C)C (stereo not given) 25.7%, CCN(CC)S(=O)(=O)c1ccc(N)cc1 11.4%, CCCSc1ccc(C(=O)Nc2ccc(Cl)cc2)cn1 -6.5%, COc1ccc(-n2c(C)cc(/C=C(\C#N)C(=O)NCc3ccco3)c2C)cc1 -8.8%, Cc1cc(/C=C(\C#N)C(=O)NCc2ccco2)c(C)n1-c1cccnc1 20.4%, Cc1ccc(-n2c(Cc3cccn3C)nnc2SCC(=O)NCc2ccco2)cc1 20.7%, Cc1ccc(Cn2ccc(C3CC3)n2)cc1 -1.75%, CC(=O)NC1(C(=O)O)CCCC1 9.39%, COC(=O)C1=C(O)C2(C(=O)O)CC(C(=O)OC)=C(O)C(C(=O)O)(C1)C2 -3.67%, Cc1ccc(S(=O)(=O)NCCCCCC(=O)Nc2ccccc2)cc1 3.08%, CCN1C(=O)/C(=C2/C=Cc3ccccc3N2CC)SC1=S -0.63%, Cc1[nH]nc2c1C(CC(C)C)C(C#N)=C(N)O2 (stereo not given) 14.9%, N#CC1=C(N)Oc2n[nH]c(-c3ccccc3)c2C1c1ccncc1 (stereo not given) 62.5%, Cc1[nH]nc2c1C(c1ccsc1)C(C#N)=C(N)O2 (stereo not given) 29.4%, CCCc1[nH]nc2c1C(c1ccsc1)C(C#N)=C(N)O2 (stereo not given) 2.74%, CC(C)(C)c1[nH]nc2c1C(c1cccnc1)C(C#N)=C(N)O2 (stereo not given) 5.24%, CCCc1[nH]nc2c1C(c1ccncc1)C(C#N)=C(N)O2 (stereo not given) 30.1%, CCc1[nH]nc2c1C(c1cccnc1)C(C#N)=C(N)O2 (stereo not given) 11.3%, CC(C)CC1C(C#N)=C(N)Oc2n[nH]c(-c3cccs3)c21 (stereo not given) 73.3%, CO/N=C/NC(=O)c1c(OC)ccnc1Oc1ccccc1 6.63%, CSCCC(NC(=O)c1ccc([N+](=O)[O-])cc1Cl)C(=O)OCC(=O)N(C)C (stereo not given) -3.36%, O=C(Nc1ccccc1C(=O)N1CCOCC1)C1CCCO1 (stereo not given) -7.06%, CCCc1[nH]nc2c1C(c1cccnc1)C(C#N)=C(N)O2 (stereo not given) 9.46%, COC(=O)Cc1[nH]nc2c1C(c1ccc(O)c(OC)c1)C(C#N)=C(N)O2 (stereo not given) 17.1%, Cc1[nH]nc2c1C(CCc1ccccc1)C(C#N)=C(N)O2 (stereo not given) 68.1%, CC(C)c1[nH]nc2c1C(c1cccnc1)C(C#N)=C(N)O2 (stereo not given) 13.5%, Cc1ccc(C2C(C#N)=C(N)Oc3n[nH]c(C)c32)cc1 (stereo not given) 52.9%, CCCc1[nH]nc2c1C(c1ccc(O)c(OC)c1)C(C#N)=C(N)O2 (stereo not given) 29.1%, CCCc1[nH]nc2c1C(Cc1ccccc1)C(C#N)=C(N)O2 (stereo not given) 28.5%, Cc1ccc(-c2ccc(C3C(C#N)=C(N)Oc4n[nH]c(C)c43)o2)cc1 (stereo not given) 15.7%, CC(C)NC(=O)/C=C/C(=O)O -17.6%, CCn1c(NCc2ccco2)nc2ccccc21 3.48%, Cc1cc(C)cc(OCC(=O)OCC(=O)c2ccc3c(c2)NC(=O)CO3)c1 -0.31%, O=C(CNC(=O)c1ccccc1)NCC(=O)OCc1ccccc1Cl -2.59%, O=C(CN(c1ccccc1)S(=O)(=O)c1ccc(F)cc1)NC1CCS(=O)(=O)C1 (stereo not given) 8.02%, CCOc1ccc(CC(=O)N2CCN=C2SCc2ccc([N+](=O)[O-])cc2)cc1 -3.75%, Cc1cc(C)c2cc(C(=O)N3CCC(Cc4ccccc4)CC3)[nH]c2c1 -4.41%, COC(=O)c1ccc(C(=O)OC)c(NC(=O)CSc2cccc[n+]2[O-])c1 -1.81%, Cc1ccc(-c2csc(/C(C#N)=C(\O)CCl)n2)cc1 6.37%, N#CC1=C(N)Oc2cc3ccccc3cc2C1c1cccnc1 (stereo not given) 0.21%, Cc1ccc(C2C(C#N)=C(N)Oc3nc(-c4ccccc4)[nH]c32)o1 (stereo not given) 94%, Cc1ccc(-c2c(C#N)c(N)nc3c2CCCC3)s1 9.55%, CC(=O)c1nn(-c2cccc(Cl)c2)cc1C(=O)c1ccco1 -0.97%, CC(=O)c1cc(Cl)ccc1OC(=O)c1ccco1 -7.24%, CN(C)CCNC(=O)C(c1ccccc1)c1ccccc1 4.43%, COc1cccc(C(=O)NNC(=O)C(=O)N2CCCCC2)c1 5.57%, O=C(Nc1cccc(C(=O)O)c1)/C(=C/c1ccc2c(c1)OCO2)NC(=O)c1cccc(Br)c1 51.7%, O=C(Nc1ccc(C(=O)O)cc1)/C(=C\c1ccc2c(c1)OCO2)NC(=O)c1ccc(Br)o1 12%, COCCn1nnnc1C(c1ccccc1OC)N1CCN(c2ccccc2F)CC1 (stereo not given) 0.44%, O=C(Cc1ccccc1)N1CCCC(c2nc(-c3ccc(S(=O)(=O)N4CCCC4)cc3)no2)C1 (stereo not given) 0.8%, O=C(O)CCn1cc(/C=C/C(=O)c2ccc(Cl)cc2)c(-c2ccc(Br)cc2)n1 31.8%, O=C(O)CCn1cc(/C=C/C(=O)c2ccc(Cl)cc2)c(-c2cccc(Br)c2)n1 6.04%
